Test results reported in ChEMBL document CHEMBL1157539, “Thousands of chemical starting points for antimalarial lead identification” (Nature, 2010).

What follows are molecules tested on Plasmodium falciparum (assay: GSK_TCMDC: Inhibition of Plasmodium falciparum Dd2 in whole red blood cells, using parasite LDH activity as an index of growth. Test compounds present at 2uM).
Assay type: functional
For `CN(c1ccc(NC(=O)Nc2cc(C(C)(C)C)on2)cc1)c1ccnc(NCCN2CCOCC2)n1.O=C(O)C(F)(F)F`, the Inhibition was 18%. `Clc1ccc(Nc2nc(NCc3ccccc3)nc(N/N=C/c3ccccn3)n2)cc1` was tested, and the Inhibition was 91%. In the case of `CCOC(=O)c1cnc2c(OC)cc(OC)c(Cl)c2c1Nc1cccc(C)c1`, the Inhibition is reported as 20%. Work on `COc1ccc(CCNC(C)Cc2ccc(C(=O)Nc3ccc(CC(C)NCCc4cccc(Cl)c4)cc3)cc2)cc1` (stereo not given) yielded an Inhibition of 89%. Work on `O=C(c1ccc(Cl)cc1)C1CCCN(C2CCN(CCc3ccccc3)CC2)C1` (stereo not given) yielded an Inhibition of 51%. Molecule `Cc1nc(N)nc(N)c1C#CC1CCCC1` has an Inhibition of 2%. With `COc1ccc(NC(=O)NC2CCN(CCCOc3ccnc4cc(Cl)ccc34)C2)cc1OC` (stereo not given) the Inhibition was 16%. Work on `Br.CCc1ccccc1OCCCON1C(=N)N=C(N)NC1(C)C` yielded an Inhibition of 97%. `Cc1cccc2nc(-c3cccc(-c4ccc(NC(=O)COc5ccccc5C(N)=O)cc4)c3)[nH]c12` gave an Inhibition of 47%. `CCCCOc1ccc(N2C(N)=NC(N)=NC2(C)C)cc1.Cl` was tested, and the Inhibition was 3%. With `COc1ccc2nc3cc(Cl)ccc3c(NCCO)c2c1.Cl` the Inhibition was 93%. `CN(C)CCNc1ncnc2c1[nH]c1ccc(Cl)cc12` was tested, and the Inhibition was 8%. With `Nc1ncc(-c2ccc3ncccc3c2)c(N)n1.O=C(O)C(F)(F)F` the Inhibition was 0%. `Cc1cc(N[C@@H](Cc2ccccc2)C(=O)NCCCOC(C)C)nc(NCC2CCCCC2)n1.O=C(O)C(F)(F)F` was tested, and the Inhibition was 25%. Molecule `COc1cccc(OC)c1CN1CCC(N(C)CCCCCCCCCN2CCC(OC(=O)Nc3ccccc3-c3ccccc3)CC2)CC1` has an Inhibition of 98%. In the case of `Cc1[nH]c(C)c(-c2ccc(-c3ccccc3C(F)(F)F)nc2)c(=O)c1Br`, the Inhibition is reported as 96%. `O=[N+]([O-])c1ccccc1C=NN=c1c2c([nH]c3ccccc13)CCCC2` was tested, and the Inhibition was 99%. `Cl.Clc1ccc2c(NCCCCCCCCNc3ccnc4cc(Cl)ccc34)ccnc2c1` showed an Inhibition of 96%. With `C=CCOC(=O)N1CCC(CNCc2cccc(-c3ccc(-c4nc5cccc(C)c5[nH]4)s3)c2)C1.O=C(O)C(F)(F)F` (stereo not given) the Inhibition was 82%. `Nc1ncc(-c2ccc(NC(=O)Nc3cc(C(F)(F)F)ccc3F)cc2)c(N)n1.O=C(O)C(F)(F)F` showed an Inhibition of 21%. Molecule `CN(C)c1ccc(C(c2ccc(N(C)C)cc2)c2cc([N+](=O)[O-])ccc2Cl)cc1` has an Inhibition of 67%. `CCCCc1ccc(C(=O)NC2CCN(C[C@H](O)c3ccnc4ccc(OC)cc34)CC2)cc1` was tested, and the Inhibition was 22%. For `COc1ccccc1CC1CCCN(C2CCC(NC(=O)c3cc4ccccc4[nH]3)CC2)C1` (stereo not given), the Inhibition was 21%. With `Cc1ccccc1C1CCN(C2CCC(NC(=O)/C=C/c3cc(F)cc(F)c3)CC2)CC1` (stereo not given) the Inhibition was 33%. `CC(C)CCNC(=O)C1Cc2c([nH]c3ccc(Br)cc23)C2(CCN(Cc3ccccc3)CC2)N1` (stereo not given) gave an Inhibition of 68%. Molecule `COc1ccc2c(OC)ccc(CNCCCCCCNCc3ccc(OC)c4ccc(OC)cc34)c2c1.CS(=O)(=O)O` has an Inhibition of 98%. With `CN(Cc1ccc(-c2ccc(C(F)(F)F)cc2)cc1)C(=O)Cn1c(CCc2cccc(F)c2F)cc(=O)c2ccc(OCCCN3CCCCC3)cc21.O=C(O)C(O)C(O)C(=O)O` the Inhibition was 90%. With `CCC(C(=O)Nc1cc(=O)[nH]c2nc(-c3ccco3)nn12)c1ccccc1` (stereo not given) the Inhibition was 68%. Work on `Cc1[nH]c(C)c(-c2ccc(-c3ccc(C(F)F)cc3)nc2)c(=O)c1Cl` yielded an Inhibition of 96%. For `Cc1cc(N2CCN(C)CC2)nc2ccc(NC(=O)c3cccc(N(C)C)c3)cc12`, the Inhibition was 23%.

Each molecule was assayed on HepG2 (assay: GSK_TCMDC: Percent inhibition of human HepG2 cell line. Test compounds present at 10uM.).
Assay type: functional
Work on `FC(F)(F)c1ccc2[nH]c(-c3ccc(-c4ccc(CNCC5CCCO5)cc4)s3)nc2c1.O=C(O)C(F)(F)F` (stereo not given) yielded an Inhibition of 47%. `CCc1nc2nc(C)cc(Nc3ccc(F)c(Cl)c3)n2n1` showed an Inhibition of 2%. `Br.Oc1ccc(CCNCCCCCCNCCc2ccc(Br)cc2)cc1O` showed an Inhibition of 2%. `O=C(/C=C/c1ccc(Cl)c(Cl)c1)N1CCC(NCc2c[nH]c3ccccc23)CC1` was tested, and the Inhibition was 36%. `COc1ccc(CNC2CCN(C)CC2)cc1-c1ccc(S(=O)(=O)NCc2ccccc2)c(F)c1.O=C(O)C(F)(F)F` gave an Inhibition of 53%. `O=C(Nc1ccc(C(F)(F)F)cc1)c1cccc(S(=O)(=O)NC2CCN(Cc3ccccc3)C2)c1.O=C(O)C(F)(F)F` (stereo not given) showed an Inhibition of 39%. Molecule `Cc1cc(C)cc(OCC(O)CN(Cc2cc(Cl)cc(Cl)c2)C(=O)Nc2ccccc2Cl)c1` (stereo not given) has an Inhibition of 0%. With `C=CCOC(=O)N1CCC(CNCc2cccc(-c3ccc(-c4nc5cc(C(F)(F)F)ccc5[nH]4)cc3)c2)C1.O=C(O)C(F)(F)F` (stereo not given) the Inhibition was 28%. `CC(=O)N(C)c1cccc(C(=O)Nc2cccc(-c3cccc(-c4nc5cccc(C)c5[nH]4)c3)c2)c1` was tested, and the Inhibition was 15%. In the case of `Cn1cc(C(=O)Nc2cccc(-c3cccc(-c4nc5cc(F)ccc5[nH]4)c3)c2)n(C)c1=O`, the Inhibition is reported as 15%. `CN(c1ccc(NC(=O)Nc2cc(C(C)(C)C)on2)cc1)c1ccnc(NCCN2CCOCC2)n1.O=C(O)C(F)(F)F` gave an Inhibition of 51%. `Clc1ccc(Nc2nc(NCc3ccccc3)nc(N/N=C/c3ccccn3)n2)cc1` was tested, and the Inhibition was 41%. In the case of `CCOC(=O)c1cnc2c(OC)cc(OC)c(Cl)c2c1Nc1cccc(C)c1`, the Inhibition is reported as 0%. Work on `COc1ccc(CCNC(C)Cc2ccc(C(=O)Nc3ccc(CC(C)NCCc4cccc(Cl)c4)cc3)cc2)cc1` (stereo not given) yielded an Inhibition of 99%. `O=C(c1ccc(Cl)cc1)C1CCCN(C2CCN(CCc3ccccc3)CC2)C1` (stereo not given) was tested, and the Inhibition was 37%. `Cc1nc(N)nc(N)c1C#CC1CCCC1` was tested, and the Inhibition was 68%. Molecule `COc1ccc(NC(=O)NC2CCN(CCCOc3ccnc4cc(Cl)ccc34)C2)cc1OC` (stereo not given) has an Inhibition of 6%. Work on `Br.CCc1ccccc1OCCCON1C(=N)N=C(N)NC1(C)C` yielded an Inhibition of 77%. Work on `Cc1cccc2nc(-c3cccc(-c4ccc(NC(=O)COc5ccccc5C(N)=O)cc4)c3)[nH]c12` yielded an Inhibition of 18%. `CCCCOc1ccc(N2C(N)=NC(N)=NC2(C)C)cc1.Cl` gave an Inhibition of 16%. `COc1ccc2nc3cc(Cl)ccc3c(NCCO)c2c1.Cl` showed an Inhibition of 12%. With `CN(C)CCNc1ncnc2c1[nH]c1ccc(Cl)cc12` the Inhibition was 7%. `Nc1ncc(-c2ccc3ncccc3c2)c(N)n1.O=C(O)C(F)(F)F` gave an Inhibition of 55%. `Cc1cc(N[C@@H](Cc2ccccc2)C(=O)NCCCOC(C)C)nc(NCC2CCCCC2)n1.O=C(O)C(F)(F)F` showed an Inhibition of 17%. Molecule `COc1cccc(OC)c1CN1CCC(N(C)CCCCCCCCCN2CCC(OC(=O)Nc3ccccc3-c3ccccc3)CC2)CC1` has an Inhibition of 100%. Molecule `Cc1[nH]c(C)c(-c2ccc(-c3ccccc3C(F)(F)F)nc2)c(=O)c1Br` has an Inhibition of 0%. Molecule `O=[N+]([O-])c1ccccc1C=NN=c1c2c([nH]c3ccccc13)CCCC2` has an Inhibition of 0%. Work on `Cl.Clc1ccc2c(NCCCCCCCCNc3ccnc4cc(Cl)ccc34)ccnc2c1` yielded an Inhibition of 2%. In the case of `C=CCOC(=O)N1CCC(CNCc2cccc(-c3ccc(-c4nc5cccc(C)c5[nH]4)s3)c2)C1.O=C(O)C(F)(F)F` (stereo not given), the Inhibition is reported as 11%. `Nc1ncc(-c2ccc(NC(=O)Nc3cc(C(F)(F)F)ccc3F)cc2)c(N)n1.O=C(O)C(F)(F)F` was tested, and the Inhibition was 96%. `CN(C)c1ccc(C(c2ccc(N(C)C)cc2)c2cc([N+](=O)[O-])ccc2Cl)cc1` was tested, and the Inhibition was 0%. `CCCCc1ccc(C(=O)NC2CCN(C[C@H](O)c3ccnc4ccc(OC)cc34)CC2)cc1` gave an Inhibition of 24%. `COc1ccccc1CC1CCCN(C2CCC(NC(=O)c3cc4ccccc4[nH]3)CC2)C1` (stereo not given) was tested, and the Inhibition was 23%. With `Cc1ccccc1C1CCN(C2CCC(NC(=O)/C=C/c3cc(F)cc(F)c3)CC2)CC1` (stereo not given) the Inhibition was 53%. In the case of `CC(C)CCNC(=O)C1Cc2c([nH]c3ccc(Br)cc23)C2(CCN(Cc3ccccc3)CC2)N1` (stereo not given), the Inhibition is reported as 100%. In the case of `COc1ccc2c(OC)ccc(CNCCCCCCNCc3ccc(OC)c4ccc(OC)cc34)c2c1.CS(=O)(=O)O`, the Inhibition is reported as 100%. For `CN(Cc1ccc(-c2ccc(C(F)(F)F)cc2)cc1)C(=O)Cn1c(CCc2cccc(F)c2F)cc(=O)c2ccc(OCCCN3CCCCC3)cc21.O=C(O)C(O)C(O)C(=O)O`, the Inhibition was 79%. Work on `CCC(C(=O)Nc1cc(=O)[nH]c2nc(-c3ccco3)nn12)c1ccccc1` (stereo not given) yielded an Inhibition of 2%. `Cc1[nH]c(C)c(-c2ccc(-c3ccc(C(F)F)cc3)nc2)c(=O)c1Cl` showed an Inhibition of 0%. `Cc1cc(N2CCN(C)CC2)nc2ccc(NC(=O)c3cccc(N(C)C)c3)cc12` gave an Inhibition of 9%.
